Source: PubChem BioAssay (National Center for Advancing Translational Sciences (NCATS))
Rows were chosen to be rich in hits. Some 17% of all compounds tested hit in one or more screens of this group.
TDP1 cell noCPT: qHTS for Inhibitors of human tyrosyl-DNA phosphodiesterase 1 (TDP1): qHTS in cells in absence of CPT | Potency, µM (doses to about 46.2 µM), hits mostly inhibitors | 420,000 compounds, 15% hits | DT40 Tdp1-/- hTDP1 cells, no CPT, ATP luminescence, 48 h; further: nearly all actives have a fitted effect of over 55% in size
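Growth of hTDP1-complemented DT40 Tdp1-knockout cells is measured by ATP luminescence after at least 48 hr compound exposure at 37 °C, with DMSO substituting for the 20 nM CPT used in the parallel screen.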
TDP1 cell CPT: growth inhibition of DT40 Tdp1-/-;hTDP1 cells with camptothecin (screen for TDP1 inhibitors). chicken DT40 Tdp1-/-;hTDP1 cells + 20 nM CPT, ATP luminescence, 48 h. Potency, µM (top dose mostly 46.2 µM), most hits filed as inhibitors. 420,000 compounds, 12% hits. AID 686979; further: nearly all actives have a fitted effect of over 55% in size
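Cell growth measured by CellTiter-Glo luminescence after a minimum 48 h, 37 C compound exposure with 20 nM CPT in Tdp1-knockout DT40 cells stably expressing hTDP1, seeded 400/well; qHTS titration format.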
ClpP mod: qHTS Assay for Activators of ClpP. ATP-dependent Clp protease proteolytic subunit (Bacillus subtilis (strain 168)), P80244. purified B. subtilis ClpP, FRET peptide cleavage, 20 min. 340,000 compounds, 1.9% hits. Potency, µM (doses to about 57.5 µM); active means well fitted falling curve with a large enough effect; inconclusive means small, poorly fitted or top-dose-only effect; inactive means no such curve, though single readings can be large or run the other way; further: the source files actives as falling curves though it sought activators and does not explain the sign; nearly all actives have a fitted effect of over 65% in size
Target sequence (P80244 whole entry, looked up): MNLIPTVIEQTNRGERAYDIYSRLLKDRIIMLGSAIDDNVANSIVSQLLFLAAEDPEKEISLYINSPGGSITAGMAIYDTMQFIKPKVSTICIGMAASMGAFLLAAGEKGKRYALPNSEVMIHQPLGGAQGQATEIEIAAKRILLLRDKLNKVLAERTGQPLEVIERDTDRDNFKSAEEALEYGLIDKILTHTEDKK
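Purified B. subtilis ClpP, 10 microg/mL final in Tris/HCl pH8 with KCl, BSA, glycerol and Tween-20, cleaved an Abz/nitrotyrosine-quenched decapeptide. Fluorescence (ex 320, em 430) was read at 0 and 20 min at room temperature. Delta was normalized to 5.8 microM ADEP and DMSO/no-enzyme controls.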
TDP1 block: TDP1 (human) enzyme inhibition | 350,000 compounds, 0.28% hits | Q9NUW8 | AID 485290 | Potency, µM (series often up to 130 µM), most hits filed as inhibitors | recombinant TDP1, AlphaScreen DNA substrate cleavage; further: nearly all actives have a fitted effect of over 40% in size
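Steps: enzyme plus compound, 15 min RT; add biotin/phosphotyrosine-FITC oligonucleotide (15 nM final), react 5 min; add donor/acceptor beads (10 ug/ml final), 10 min; read AlphaScreen. Tdp1 at 1 nM final.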
Numbers stand for hits; - = inactive; ? = inconclusive; . = not tested or not shown; ! = not active in a repeat; [ ] = remark or other dose. Unless noted, the call rests on the fitted dose curve; in most records, active means well fitted curve in the direction sought with a large enough effect; inconclusive means small, poorly fitted or top-dose-only effect, or another doubt; inactive means no such curve, though single readings can be large; an effect the other way counts as inactive or inconclusive.

SMILES	TDP1 cell noCPT	TDP1 cell CPT	ClpP mod	TDP1 block
CCCCn1c(SCC(=O)NCc2ccccc2)nc2ccc(N3CCOCC3)cc2c1=O	1.5µM	-	-	-
Cc1ccc(NC(=O)CSc2nnc3[nH]c(=O)cc(-c4ccccc4)n23)cc1Cl	-	-	-	-
COc1ccc(C2=NO[C@@H]3C(=O)N(c4ccc(C)cc4C)C(=O)[C@H]23)cc1OC	?	26µM	-	-
O=C1NC(Cc2ccc(O)cc2)c2nc3ccccc3c(=O)n2-c2cc(Cl)ccc21 (stereo unspecified)	.	.	.	-
Cc1nn(C)c(Oc2ccccc2)c1CCNS(=O)(=O)c1ccc(Cl)cc1	16.4µM	16.4µM	-	-
Cc1ccccc1Nc1c(-c2cccnc2)nc2ccc(Cl)cn12	?	12µM	?	-[12.3 µM]
Cc1ccc(NC(=O)C2(c3ccccc3)CCCC2)nc1	15µM	?	-	.
Cc1c(CCC(=O)NCc2cccc(Cl)c2)c(=O)oc2c(C)c(O)ccc12	-	-	-	-
Cc1ccc(CNC(=O)c2ccc3nc(SCc4ccc(F)cc4)[nH]c3c2)cc1	13µM	14.6µM	-	-
NNC(=S)NC1CCCCC1	5.8µM	6.5µM	-	-
O=C(CCN=C1NS(=O)(=O)c2ccccc21)OCc1nnc(-c2ccccc2)o1	-	-	-	-
Cc1ccc(C)c(NC(=O)CCN2CCCCC2)c1	-	-	.	.
COCC(=O)N1CCC2(CC1)CCN(C(=O)Nc1cccc(F)c1)CC2	-	-	.	.
Cc1ccc2oc(=O)c3cc(C(=O)NCCCN4CCCCCC4)sc3c2c1	?	?	-	-
Cc1ccc(S(=O)(=O)N2CCN(C(=O)COC(=O)CCOc3ccccc3)CC2)c(C)c1	-	?	-	-
O=C(Nc1ccc(NC(=O)c2ccccc2)c2ccccc12)c1ccccc1	-	-	-	.
C/C(=N\O)C(C)(C)Nc1cccc(Br)c1	-	-	-	.
CC1CCN(c2cc(N3CCN(C(=O)c4ccc(F)c(F)c4)CC3)c([N+](=O)[O-])cc2F)CC1	23µM	?	-	-
CCN(CC)c1ccc(NC(=O)CN2CCN(c3nc(C)cc(C)n3)CC2)cc1	16µM	?	?	-
CCOC(=O)c1cc(NC(=O)c2ccc(OC)cc2)c(=O)n2c1oc1ccc(Cl)cc12	-	-	-	-
O=C(CCl)c1ccc2c(c1)CCN2C(=O)C1CC1	.	.	.	-
COC(=O)[C@@]12C[C@@H](CC(=O)N3CCN(C(=O)c4ccco4)CC3)C(=O)N(Cc3cccc4ccccc34)C1=CCC(C)(C)C2	18.4µM	?	-	.
OC(CCCC(O)c1ccccc1)c1ccccc1 (stereo unspecified)	-	-	-	.
Cc1cc(C)c2nc(SCC(=O)NCCC3=CCCCC3)cc(C)c2c1	21µM	?	-	-
Nc1ccc(NC(=O)c2ccccc2)c2c1C(=O)c1ccccc1C2=O	16.4µM	13µM	-	-
SMILES	TDP1 cell noCPT	TDP1 cell CPT	ClpP mod	TDP1 block
COc1ccccc1N1CCN(C(=O)CSc2nc3ccccc3nc2Cc2ccccc2)CC1	23µM	23µM	-	-
S=C(Nc1ccccc1Cl)NC1CC2CCCC(C1)N2C1CC1 (stereo unspecified)	?	?	-	-
CCOc1ccccc1Cn1c(=O)oc2ccc(C)cc21	?	-	25.1µM	-
CC(=O)NC(CC(C)C)C(=O)NC(Cc1ccccc1)C(=O)CCl (stereo unspecified)	2.59µM	2.31µM	-	.
Cc1ccc(C)c(C(=O)CN2C3=NCCCN3c3ccccc32)c1	?	16.4µM	-	-
O=C1C(CCc2ccccc2)ON=C(c2cnccn2)N1Cc1ccc(F)cc1 (stereo unspecified)	?	?	-	.
Cc1ccc(S(=O)(=O)N(C)/N=C2/C(=O)N(CC(=O)O)c3ccccc32)cc1	-	-	.	.
COCCNC(=O)C1(C)CCCN(C(=O)c2ccc3c(c2)OCO3)C1 (stereo unspecified)	-	-	-	.
COc1ccc(CNC(=O)CCc2nnc3n(C)c(=O)c4sccc4n23)cc1	-	-	-	-
O=C(c1cc2sccc2n1Cc1ccc(F)cc1)N1CCCc2ccccc21	23.1µM	?	-	-
CCN1C(=O)[C@H]2[C@@H](c3ccc(-c4ccc(F)cc4)c(OC)c3)N3CCCC[C@@]3(C(=O)OC)[C@H]2C1=O	16µM	23µM	-	-
COc1ccc(OC(C)C(=O)N(C)Cc2nc(-c3cccc(C)c3)no2)cc1 (stereo unspecified)	?	-	.	-
CCOc1ccc(CN(CCc2ccc3c(c2)OCO3)Cc2cc(OC)c(OC)cc2OC)cc1	15µM	?	-	-[2.28 µM]
CCCNC(=O)CC1Sc2ccccc2NC1=O (stereo unspecified)	-	-	-	-
O=c1oc2ccc3ccccc3c2cc1-c1nnc(-c2ccccc2)o1	?	?	14.1µM	-
Cc1ccccc1-c1ccccc1CN1[C@@H](C(C)C)COCCS1(=O)=O	18µM	?	-	-
CSc1nc(Cl)c(Cc2ccc(OC(C)C)cc2)c(N(C)C)n1	16.4µM	?	-	-
CN(CC(=O)Nc1ccc(OC(F)(F)F)cc1)C(=O)Cc1cccs1	?	?	-	-
Cc1cccc(C)c1OCC(=O)NNC(=O)CCCn1c(=O)oc2ccccc21	-	-	-	-
O=C(NCc1ccccn1)C1CCN(S(=O)(=O)c2cc(Cl)ccc2Cl)CC1	-	-	.	-
C[C@@H]1[C@H](c2ccccc2)OCCS(=O)(=O)N1Cc1ccccc1	-	-	-	.
O=C(Nc1ccccc1SC(=O)c1ccccc1)c1ccccc1	4.61µM	3.26µM	-	.
CCOc1ccc(NC(=O)C/C(C)=N/NC(=O)COc2ccc(Br)cc2C)cc1	-	-	.	.
CCc1oc(C(=O)O)cc1CN(CC)CC	-	-	-	-
COc1ccc(NC(=O)c2cc(-c3ccccn3)nc3ccccc23)cc1S(=O)(=O)N(C)C	9.2µM	?	?	-
SMILES	TDP1 cell noCPT	TDP1 cell CPT	ClpP mod	TDP1 block
Nc1ccccc1SC(CC(=O)c1ccccc1)c1cccc([N+](=O)[O-])c1 (stereo unspecified)	5.17µM	16.4µM	-	.
COc1cc(OC)cc(C(=O)N[C@H](C(=O)OCC(=O)N2CCc3ccccc32)C(C)C)c1	-	-	.	-
COc1ccc(CN2CCC3(CC2)c2ccccc2[C@@H](NC(=O)c2ccsc2)[C@@H]3OC)cc1O	-	?	.	.
O=C1Nc2ccccc2SC(c2ccccc2)C1O (stereo unspecified)	?	23µM	-	?
CCCCn1c(=O)n(C)c(=O)c2c3c(sc21)COC(C)(C)C3	?	?	28.2µM	-
O=C(Nc1ccc2nc(-c3ccco3)c(-c3ccco3)nc2c1)N1CCCC1	.	.	.	7.08µM
CNC(=O)Nc1ccc2nc(C)oc2c1	-	-	-	.
COc1ccc(CN2CCN(C(=O)CCC(=O)Nc3nnc(C(F)(F)F)s3)CC2)cc1F	-	-	-	-
O=C(Cn1c(=O)n(Cc2ccco2)c(=O)c2c3c(sc21)CCCCC3)Nc1ccccc1	?	-	-	.
